Assay results as given in PubChem BioAssay (Tox21).
Records with an inconclusive call do not appear. Activity calls are given as the source filed them. Unless noted, the call rests on the fitted dose curve; in most records, active means well fitted curve in the direction sought with a large enough effect in the repeat runs; inconclusive means weak or mixed curves; inactive means no such curve, though single readings can be large; an effect the other way counts as inactive or inconclusive.

Columns and labels:
[1] = biological target: Peroxisome proliferator-activated receptor delta (Homo sapiens) (UniProt Q03181); test: qHTS assay to identify small molecule agonists of the peroxisome proliferator-activated receptor delta (PPARd) signaling pathway (AID 743212; calls by dose curve)
Peroxisome proliferator-activated receptor delta (Homo sapiens), sequence (Q03181 whole entry, looked up): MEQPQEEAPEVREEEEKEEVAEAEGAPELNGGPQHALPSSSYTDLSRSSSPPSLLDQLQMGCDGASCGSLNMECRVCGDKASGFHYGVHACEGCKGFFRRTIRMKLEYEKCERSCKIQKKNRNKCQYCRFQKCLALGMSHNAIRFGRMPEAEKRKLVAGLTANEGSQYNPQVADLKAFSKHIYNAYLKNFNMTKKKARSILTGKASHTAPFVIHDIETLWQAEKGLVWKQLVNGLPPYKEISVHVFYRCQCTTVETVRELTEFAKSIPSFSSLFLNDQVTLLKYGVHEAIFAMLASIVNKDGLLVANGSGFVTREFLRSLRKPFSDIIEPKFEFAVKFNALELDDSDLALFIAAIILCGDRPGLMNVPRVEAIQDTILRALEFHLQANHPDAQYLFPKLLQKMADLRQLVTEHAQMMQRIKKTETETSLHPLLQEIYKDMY
Summary of the method: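 Beta-lactamase reporter read by fluorescence (LiveBLAzer B/G FRET, 2 h, room temperature). Test agents, in DMSO, incubated at 37 C with PPARd-bla HEK293H cells.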

[2] = biological target: Peroxisome proliferator-activated receptor delta (Homo sapiens) (UniProt Q03181); test: qHTS assay to identify small molecule antagonists of the peroxisome proliferator-activated receptor delta (PPARd) signaling pathway (AID 743215; active means well fitted inhibition curve with a large enough effect in the signal ratio in the repeat runs, not every such curve was filed as active; the % refers to the signal ratio; further: series mostly up to about 62 µM)
Summary of the method: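 HEK293H GeneBLAzer PPARd UAS-bla reporter cells; cpd + L165041 300 nM final, 17 h 37 C; LiveBLAzer B/G FRET substrate 2 h RT; fluorescence intensity read-out. Antagonist mode.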

[3] = qHTS assay to identify small molecule agonists of the farnesoid-X-receptor (FXR) signaling pathway - cell viability counter screen (AID 743218); further: nearly all actives have a fitted effect of over 45% in size
Summary of the method: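 Luminescence from CellTiter-Glo, read after 30 min at RT, reports viability of GeneBLAzer FXR-UAS-bla HEK 293T cells treated 16 h with compounds in the wells used for the beta-lactamase reporter.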

[4] = qHTS assay to identify small molecule antagonists of the farnesoid-X-receptor (FXR) signaling pathway - cell viability counter screen (AID 743221; active means well fitted cell-killing curve with a large enough effect in the repeat runs, not every such curve was filed as active; further: nearly all actives have a fitted effect of over 50% in size)
Summary of the method: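 CellTiter-Glo, 30 min RT, luminescence; same wells as the LiveBLAzer FRET read. Cells: FXR-UAS-bla HEK 293T. Treatment: compound with chenodeoxycholic acid 50 uM final, 16 h at 37 C.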

[5] = qHTS assay to identify small molecule agonists of the vitamin D receptor (VDR) signaling pathway - cell viability counter screen (AID 743224); further: series mostly up to about 63 µM; nearly all actives have a fitted effect of over 50% in size
Summary of the method: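 Cytotoxicity counter screen: VDR-bla cells, 16 h compound exposure at 37C, 5% CO2; CellTiter-Glo luminescence, 30 min RT, same wells as bla read.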

[6] = qHTS assay to identify small molecule antagonists of the peroxisome proliferator-activated receptor delta (PPARd) signaling pathway - cell viability counter screen (AID 743213); further: nearly all actives have a fitted effect of over 50% in size
Summary of the method: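 Agonist-stimulated (L165041, 300 nM final) HEK293H PPARd UAS-bla cells are exposed to compounds for 17 h at 37 C, and ATP-based luminescence (CellTiter-Glo) from the same wells reports cytotoxicity.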

[7] = biological target: Bile acid receptor (Homo sapiens) (UniProt Q96RI1); test: qHTS assay to identify small molecule antagonists of the farnesoid-X-receptor (FXR) signaling pathway (AID 743217; active means well fitted inhibition curve with a large enough effect in the signal ratio in the repeat runs, not every such curve was filed as active; the % refers to the signal ratio)
Bile acid receptor (Homo sapiens), sequence (Q96RI1 whole entry, looked up): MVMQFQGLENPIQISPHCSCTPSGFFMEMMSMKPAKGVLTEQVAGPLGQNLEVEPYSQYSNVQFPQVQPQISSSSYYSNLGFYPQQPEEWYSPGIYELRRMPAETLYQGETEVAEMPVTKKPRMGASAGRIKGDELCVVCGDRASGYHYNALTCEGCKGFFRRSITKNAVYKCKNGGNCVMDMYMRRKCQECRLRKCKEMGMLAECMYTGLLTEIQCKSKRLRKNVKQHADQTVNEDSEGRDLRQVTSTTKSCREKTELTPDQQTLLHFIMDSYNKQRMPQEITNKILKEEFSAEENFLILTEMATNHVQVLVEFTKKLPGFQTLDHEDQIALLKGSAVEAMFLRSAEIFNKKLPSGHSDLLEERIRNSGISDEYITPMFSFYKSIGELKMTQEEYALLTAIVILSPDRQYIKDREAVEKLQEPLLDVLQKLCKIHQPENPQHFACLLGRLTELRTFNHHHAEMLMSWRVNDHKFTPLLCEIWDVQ
Summary of the method: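 Read-out: beta-lactamase FRET fluorescence (LiveBLAzer B/G substrate, 2 h, room temperature) in GeneBLAzer FXR-UAS-bla HEK 293T cells. Compounds were co-dosed with 50 uM chenodeoxycholic acid (final) and incubated 16 h at 37 °C.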

[8] = biological target: Bile acid receptor (Homo sapiens) (UniProt Q96RI1); test: qHTS assay to identify small molecule agonists of the farnesoid-X-receptor (FXR) signaling pathway (AID 743220; active means well fitted activation curve with a large enough effect in the signal ratio in the repeat runs, not every such curve was filed as active; the % refers to the signal ratio)
Summary of the method: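 FXR-UAS-bla HEK 293T cells carrying a UAS-driven beta-lactamase reporter were plated for 5 h at 37C/5% CO2, then exposed to DMSO-dissolved Tox21 10K compounds for 16 h at 37C. A LiveBLAzer B/G FRET substrate was loaded for 2 h at room temperature before fluorescence reading.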

[9] = biological target: Vitamin D3 receptor (Homo sapiens) (UniProt P11473); test: qHTS assay to identify small molecule agonists of the vitamin D receptor (VDR) signaling pathway (AID 743222; calls by dose curve)
Vitamin D3 receptor (Homo sapiens), sequence (P11473 whole entry, looked up): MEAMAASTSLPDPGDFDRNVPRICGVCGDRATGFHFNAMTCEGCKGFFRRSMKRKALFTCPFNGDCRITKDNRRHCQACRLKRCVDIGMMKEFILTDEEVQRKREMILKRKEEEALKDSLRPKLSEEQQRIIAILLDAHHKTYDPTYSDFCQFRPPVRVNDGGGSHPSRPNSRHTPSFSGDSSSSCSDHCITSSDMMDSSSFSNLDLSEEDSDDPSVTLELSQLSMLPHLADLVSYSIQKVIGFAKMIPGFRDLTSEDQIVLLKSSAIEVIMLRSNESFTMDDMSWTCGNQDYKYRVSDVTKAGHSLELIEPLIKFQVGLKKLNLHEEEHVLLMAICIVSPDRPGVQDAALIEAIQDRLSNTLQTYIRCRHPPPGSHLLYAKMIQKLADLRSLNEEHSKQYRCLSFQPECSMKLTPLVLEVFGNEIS
Summary of the method: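 Beta-lactamase reporter readout (LiveBLAzer B/G FRET, 2 h RT) in VDR-bla cells after 16 h compound treatment at 37C, 5% CO2; cells pre-incubated 4 h before pin transfer of DMSO solutions.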

[10] = biological target: Vitamin D3 receptor (Homo sapiens) (UniProt P11473); test: qHTS assay to identify small molecule antagonists of the vitamin D receptor (VDR) signaling pathway (AID 743223; active means well fitted inhibition curve with a large enough effect in the signal ratio in the repeat runs, not every such curve was filed as active; the % refers to the signal ratio)
Summary of the method: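 After VDR-bla cells are plated and left 4 h at 37C, DMSO-dissolved compounds and 3 nM (final) calcitriol agonist are added. Incubation continues 16 h at 37C; FRET beta-lactamase substrate then develops 2 h at room temperature.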

Measured: outcome

O=C1c2ccccc2C(=O)N1CO
inactive: [1] | [2] | [3] | [4] | [5]

COc1cc(OC)cc(OC)c1
not listed: [1]
inactive: all other assays above

CSC(=O)c1cccc2nnsc12
inactive: [1] | [2] | [4] | [9] | [10] | [5]

Clc1cc(Cl)c(Cl)c(Cl)c1Cl
inactive: [6] | [3] | [4] | [9] | [10] | [5]

c1coc(Cn2cccc2)c1
inactive: [6] | [7] | [3] | [8] | [4] | [5]

CCCC(C)C(O)CC (stereo not drawn)
inactive: [7] | [3] | [8] | [4] | [9] | [5]

CCCCC(CC)COC(=O)CC#N (stereo not drawn)
not listed: [1] | [2] | [6]
inactive: all other assays above

C=CCCCCCCCCOC(C)=O
inactive: [7] | [3] | [8] | [4] | [5]

NC[C@H]1O[C@H](O[C@H]2[C@H](O)[C@@H](O[C@H]3O[C@H](CO)[C@@H](O)[C@H](N)[C@H]3O)[C@H](N)C[C@@H]2N)[C@H](N)[C@@H](O)[C@@H]1O
inactive: [6] | [3] | [4] | [10] | [5]

CCNC(=O)C(C)OC(=O)Nc1ccccc1 (stereo not drawn)
not listed: [1] | [2] | [6]
inactive: all other assays above

COc1cc(C(=O)NC2CCCNC2)cc(OC)c1OC (stereo not drawn)
not listed: [1] | [2] | [6]
inactive: all other assays above

CCCCCCCCOCCC#N
inactive: [3] | [4] | [9] | [10] | [5]

C=CC(=O)OCCOCCOCC
inactive: [6] | [3] | [4] | [5]

COc1cnc(NS(=O)(=O)c2ccc(N)cc2)nc1
inactive: [6] | [4] | [5]

CCc1ccc(CC)cc1
inactive: [3] | [4] | [9] | [10] | [5]

CCC(=O)OCCOc1ccccc1
inactive: [6] | [3] | [4] | [9] | [10] | [5]

C/C=C/C(=O)CCCC
inactive: [2] | [7] | [8] | [4] | [10]

CCCCOCCCC
inactive: [6] | [3] | [4] | [9] | [10] | [5]

CC(C)=CCC/C(C)=C\C#N
not listed: [1] | [2] | [7]
inactive: all other assays above

CCCC(=O)C(CC)Sc1ccoc1C (stereo not drawn)
inactive: [3] | [4] | [9] | [5]

CCC(C)SSC(C)CC (stereo not drawn)
inactive: [6] | [3] | [4] | [9] | [10] | [5]

CNCCc1ccccn1
inactive: [3] | [4] | [5]

CC(=O)O[C@@H]1CC2C3CCc4cc(OC(=O)c5ccccc5)ccc4C3CCC2(C)[C@H]1OC(C)=O (stereo partly drawn)
not listed: [1] | [2] | [6]
inactive: all other assays above

CC(C)(O)c1ccc(C(C)(C)O)cc1
inactive: [6] | [3] | [4] | [9] | [5]

COc1ccc(Cl)cc1C
inactive: [6] | [3] | [4] | [9] | [5]

CC[N+](C)(CC)CC
inactive: [7] | [3] | [8] | [4] | [5]

CC(=O)Nc1ccc(OCCOCCOc2ccc(NC(C)=O)cc2)cc1
inactive: [6] | [3] | [4] | [5]

CCCCCCCCCCCCCCBr
inactive: [7] | [3] | [8] | [4] | [10] | [5]

CCCc1ccc(O)c(OC)c1
inactive: [3] | [4] | [5]

N#CC1(N)CCCCC1
inactive: [3] | [4] | [9] | [10] | [5]

CCOc1ccccc1OCCN[C@H](C)Cc1ccc(OC)c(S(N)(=O)=O)c1
inactive: [3] | [4] | [9] | [10] | [5]

CO/N=C(\C(=O)O)c1csc(NC(=O)CCl)n1
inactive: [3] | [4] | [9] | [10] | [5]

N=C(N)S(=O)O
inactive: [6] | [3] | [4] | [9] | [10] | [5]

CCCC(=O)OC
inactive: [3] | [4] | [10] | [5]

O=C(O)Cc1ccccc1Oc1ccc(Cl)cc1Cl
inactive: [7] | [3] | [8] | [4] | [5]
